Test results reported in PubChem BioAssay (NCATS).
Where “and” joins values, the source holds several entries; their conditions need not be identical. Equal entries are not always repeated. Results filed as inconclusive are left out. Calls of active or inactive are those of the source. Unless noted, calls follow the shape of the dose curve; as a rule, active = well fitted curve in the direction sought with a large enough effect; inconclusive = small, poorly fitted or top-dose-only effect, or another doubt; inactive = no such curve, though single readings can be large; an effect the other way counts as inactive or inconclusive.

Key:
[1] = Cellular Toxicity (caspase-3) HepG2 (AID 654);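 also: cells exposed to compound for 16 hours before reading; 0% = DMSO alone and 100% = caspase signal from 100 µM tamoxifen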
Summary of the method: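 Cells plated 5 hr at 37 °C, compound added, incubated 16 hr at 37 °C. Caspase-Glo 3/7 reagent followed, 20 min at room temperature, then luminescence read. Activation scored as signal increase; AC50 from Hill fit.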

[2] = Cellular Toxicity (caspase-3) HUV-EC-C (AID 656);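 also: 0% = DMSO basal and 100% = 100 µM tamoxifen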
Summary of the method: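 Luminescent Caspase-Glo 3/7 readout after 16 h, 37 °C compound exposure of HUV-EC-C endothelial cells, 1000 per well, complete medium. AC50 derived by Hill fitting, with DMSO as baseline and 100 uM tamoxifen as full activation.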

[3] = Cellular Toxicity (caspase-3) SHSY5Y (AID 657)
Summary of the method: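 Luminescent Caspase-Glo 3/7 read-out, 1 hr room temperature, follows 16 hours of compound treatment of SH-SY5Y cells at 37 °C. Normalization: DMSO basal, 10 uM staurosporine as 100%; AC50 values from Hill-equation concentration-response fits.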

[4] = Cellular Toxicity (caspase-3) BJ (AID 658);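 also: 0% = DMSO basal and 100% = 10 µM staurosporine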
Summary of the method: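 BJ human foreskin fibroblasts, 1000 cells/well, treated 16 hours at 37 °C in complete medium; caspase 3/7 activity by Caspase-Glo luminescence after 1 hr at room temperature. Normalized to DMSO and 10 uM staurosporine; AC50 from Hill fits.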

[5] = Cellular Toxicity (caspase-3) Mesangial (AID 660);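 also: combined caspase 3 and 7 activity read by Caspase-Glo luminescence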
Summary of the method: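 Mesangial cells, 1000/well, 5 h settle at 37 °C; compound 16 h, 37 °C; Caspase-Glo 3/7 reagent 20 min RT; luminescence. Norm.: DMSO = 0%, tamoxifen 100 uM = 100%. AC50, Hill fit.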

[6] = Cellular Toxicity (caspase-3) SK-N-SH (AID 661);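 also: 0% = DMSO basal and 100% = 10 µM staurosporine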
Summary of the method: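 Human neuroblastoma SK-N-SH, 1500 cells/well, 5 hr pre-incubation, then compound 16 hr, 37 °C. Caspase-Glo 3/7 reagent, 1 hr RT, luminescence. Norm. to DMSO/10 uM staurosporine; Hill-fit AC50.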

[7] = Cellular Toxicity (caspase-3) H-4-II-E (AID 663); conditions: Potency: caspase-3 activation;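 also: cells exposed to compound for 16 hr before readout; 0% = DMSO basal and 100% = 100 µM tamoxifen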
Summary of the method: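 Rat hepatoma H-4-II-E cells (1500/well) plated 5 hr, then exposed to compound titrations for 16 hr at 37 °C. Caspase-Glo 3/7 luminescence read after 20 min at RT; data normalized to DMSO and 100 uM tamoxifen, AC50 from Hill fits.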

[8] = Cellular Toxicity (caspase-3) N2a (AID 665);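 also: compound exposure lasted 16 h at 37 °C before readout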
Summary of the method: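 N2a cells, 1500/well, 5 h settle at 37 °C; cpd 16 h, 37 °C; Caspase-Glo 3/7, 1 h RT; luminescence. Norm: DMSO = 0, 10 uM staurosporine = 100%. AC50, Hill fit.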

[9] = Cell Viability - LYMP2-001 (AID 921);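 also: series mostly up to about 92 µM; 0% = DMSO only and full inhibition = tetraoctylammonium bromide control wells; nearly all actives have a fitted effect of over 70% in size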
Summary of the method: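 Cellular ATP loss read by luciferase luminescence after 24 h compound exposure at 37 C in complete medium. LYMP2-001 lymphoblastoid cells, 2500/well; qHTS concentration-response data fitted with Hill equation for AC50.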

[10] = Cell Viability - LYMP1-002 - Assay at 16 hr (AID 948);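 also: 0% = DMSO alone and full effect = 92 µM tetraoctylammonium bromide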
Summary of the method: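 ATP luminescence (CellTiter-Glo) was measured after 16 hr compound exposure at 37 C of 2500 lymphoblastoid LYMP1-002 cells per well. Concentration-response curves were fitted with the Hill equation to give AC50.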

[11] = MultiTox-Fluor Cytotoxicity Assay - LYMP1-003 - Dead Cells (AID 961);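 also: 0% = DMSO and 100% = tetraoctylammonium bromide; nearly all actives have a fitted effect of over 70% in size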
Summary of the method: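 Acute toxicity is scored as increased dead-cell protease activity in human lymphoblastoid LYMP1-003 cells after 16 h compound exposure in complete culture medium. Activity is normalized to DMSO basal and 15 uM tetraoctylammonium bromide as full response.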

[12] = MultiTox-Fluor Cytotoxicity Assay - LYMP1-003 - Live Cells (AID 962);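 also: 0% = DMSO only and full loss = 92 µM tetraoctylammonium bromide; cytotoxic hits lower the live-cell protease signal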
Summary of the method: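 qHTS, 1536-well; 2500 cells/well LYMP1-003; 5 hr 37 C settle; cpd 16 hr 37 C; MultiTox-Fluor reagent 60 min RT; live-cell protease fluor. 405/510; Hill-fit AC50; tetraoctylammonium bromide pos. ctrl.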

[13] = Cell Viability - LYMP2-013 (AID 970);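 also: series mostly up to about 92 µM; 0% = DMSO only and full inhibition = tetraoctylammonium bromide control; nearly all actives have a fitted effect of over 55% in size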
Summary of the method: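 qHTS; 2500 lymphoblastoid cells/well; 5 hr 37 C settle; cpd 24 hr 37 C; CellTiter-Glo, 30 min RT; luminescence. AC50 = Hill fit.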

[14] = Cell Viability - LYMP2-023 (AID 975);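 also: cellular ATP measured by luciferase luminescence as viability proxy; series mostly up to about 92 µM; cells exposed to compound for 24 hours at 37 °C; plate controls were DMSO only for no effect and 92 µM tetraoctylammonium bromide control for full effect; nearly all actives have a fitted effect of over 55% in size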
Summary of the method: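 2500 cells/well, 5 hr 37 C; cpd 24 hr 37 C; CellTiter-Glo, 30 min RT; luminescence. qHTS conc-response, Hill fit -> AC50. Pos ctrl tetraoctylammonium bromide.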

[15] = Cell Viability - LYMP2-025 (AID 976);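 also: series mostly up to about 92 µM; plate controls were DMSO only for no effect and tetraoctylammonium bromide control for full effect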
Summary of the method: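 Seed 2500 LYMP2-025 cells/well; 5 hr at 37 C; add compound; 24 hr at 37 C; add CellTiter-Glo; 30 min RT; read luminescence. AC50 from Hill-modelled concentration-response.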

[16] = Cell Viability - LYMP2-007 (AID 979);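 also: cells exposed to compound for 24 h before reading; 0% = DMSO only and the negative end = 92 µM tetraoctylammonium bromide; nearly all actives have a fitted effect of over 60% in size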
Summary of the method: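 Luminescent ATP signal (CellTiter-Glo) serves as the viability read-out after 24 hr compound treatment of lymphoblastoid cells in complete medium at 37 C. Concentration-response data were fitted to the Hill equation to give AC50 values.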

[17] = Cell Viability - LYMP2-008 (AID 980); also: % is scaled to controls: 0 for no effect and ±100 for the full control effect; nearly all actives have a fitted effect of over 60% in size
Summary of the method: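 qHTS, human lymphoblastoid line, 2500 cells/well; 5 hr preincubation, 24 hr compound, 37 C. CellTiter-Glo ATP luminescence. AC50 via Hill equation. Tetraoctylammonium bromide positive control.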

[18] = Cell Viability - LYMP2-026 (AID 989); also: % is scaled to controls: 0 for no effect and ±100 for the full control effect; nearly all actives have a fitted effect of over 50% in size
Summary of the method: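 Luminescent ATP signal (CellTiter-Glo, 30 min room temperature) measures viable lymphoblastoid cells after 24 hr compound treatment at 37 C. Decreased ATP reflects acute toxicity; AC50 values come from Hill-equation modeling.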

[19] = qHTS Assay for Identification of Small Molecule Inducers of Hypoxia Response (AID 2120; active = well fitted curve in the direction sought with a large enough effect in the signal ratio, with a control signal flat, not every such curve was filed as active; the % refers to the signal ratio; also: 0% is about no effect)
Summary of the method: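 ME-180 HRE-bla cells plated in Opti-MEM/0.5% dialyzed FBS, rested 4-5 h, then dosed with compound titrations by pin tool. After 17 h at 37 degrees C, CCF4 dye loaded 2.5 h at RT; 460/530 nm ratio gave %Activity and AC50.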

[20] = qHTS assay for cell viability of HEK293 cells (AID 743288); conditions: ATP luminescence (CellTiter-Glo), 18 h, stronger effect = lower value; also: % is scaled to controls: 0 for no effect and ±100 for the full control effect; nearly all actives have a fitted effect of over 50% in size
Summary of the method: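 Total intracellular ATP, measured with a luciferase-coupled reagent, indicates the number of viable HEK293 cells. Exposure to test chemicals lasts 18 h at 37 C in 1,536-well format at 2,000 cells/well.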

CC(C)Br
inactive: outcome [1] | outcome [2] | outcome [3] | outcome [4] | outcome [5] | Potency [6] | Potency [7] | outcome [8] | Potency [9] | outcome [10] | Potency [11] | outcome [12] | Potency [13] | Potency [14] | Potency [15] | Potency [16] | Potency [17] | Potency [18] | Potency [19] | max response [20] -0.407%

CC(C)(OOC(C)(C)c1ccccc1)c1ccccc1
inactive: outcome [1] | outcome [2] | outcome [3] | outcome [4] | outcome [5] | Potency [6] | Potency [7] | outcome [8] | Potency [9] | outcome [10] | Potency [11] | outcome [12] | Potency [13] | Potency [14] | Potency [15] | Potency [16] | Potency [17] | Potency [18] | Potency [19] | max response [20] -10.5% and -9.14%

C=CCO
inactive: outcome [1] | outcome [2] | outcome [3] | outcome [4] | outcome [5] | Potency [6] | Potency [7] | outcome [8] | Potency [9] | outcome [10] | Potency [11] | outcome [12] | Potency [13] | Potency [14] | Potency [15] | Potency [16] | Potency [17] | Potency [18] | Potency [19] | max response [20] 9.9%

CCCCC(=O)Cl
inactive: outcome [1] | outcome [2] | outcome [3] | outcome [4] | outcome [5] | Potency [6] | Potency [7] | outcome [8] | Potency [9] | outcome [10] | Potency [11] | outcome [12] | Potency [13] | Potency [14] | Potency [15] | Potency [16] | Potency [17] | Potency [18] | Potency [19] | max response [20] 5.94%

CCOC(=O)C1OC1(C)c1ccccc1 (centres undefined)
inactive: outcome [1] | outcome [2] | outcome [3] | outcome [4] | outcome [5] | Potency [6] | Potency [7] | outcome [8] | Potency [9] | outcome [10] | Potency [11] | outcome [12] | Potency [13] | Potency [14] | Potency [15] | Potency [16] | Potency [17] | Potency [18] | Potency [19] | max response [20] 7.29%

BrCC(Br)C1CCC(Br)C(Br)C1 (centres undefined)
inactive: outcome [1] | outcome [2] | outcome [3] | outcome [4] | outcome [5] | Potency [6] | outcome [8] | Potency [9] | outcome [10] | Potency [11] | outcome [12] | Potency [13] | Potency [14] | Potency [15] | Potency [16] | Potency [17] | Potency [18] | Potency [19] | max response [20] 1.74%

ClCCOCCCl
inactive: outcome [1] | outcome [2] | outcome [3] | outcome [4] | outcome [5] | Potency [6] | Potency [7] | outcome [8] | Potency [9] | outcome [10] | Potency [11] | outcome [12] | Potency [13] | Potency [14] | Potency [15] | Potency [16] | Potency [17] | Potency [18] | Potency [19] | max response [20] -0.0116%

Oc1ccc(Cl)c(Cl)c1Cl
inactive: outcome [1] | outcome [2] | outcome [3] | outcome [4] | outcome [5] | Potency [6] | Potency [7] | outcome [8] | Potency [9] | outcome [10] | Potency [11] | outcome [12] | Potency [13] | Potency [14] | Potency [15] | Potency [16] | Potency [17] | Potency [18] | Potency [19] | max response [20] -4.77%

Cc1ccc(N)cc1C
inactive: outcome [1] | outcome [2] | outcome [3] | outcome [4] | outcome [5] | Potency [6] | Potency [7] | outcome [8] | Potency [9] | outcome [10] | Potency [11] | outcome [12] | Potency [13] | Potency [14] | Potency [15] | Potency [16] | Potency [17] | Potency [18] | Potency [19] | max response [20] 0.786%

CC12CC1(C)C(=O)N(c1cc(Cl)cc(Cl)c1)C2=O (centres undefined)
inactive: outcome [1] | outcome [2] | outcome [3] | outcome [4] | outcome [5] | Potency [6] | Potency [7] | outcome [8] | Potency [9] | outcome [10] | Potency [11] | outcome [12] | Potency [13] | Potency [14] | Potency [15] | Potency [16] | Potency [17] | Potency [18] | Potency [19] | max response [20] 5.03% and -17.6%

CCCCNC(=O)n1c(NC(=O)OC)nc2ccccc21
inactive: outcome [1] | outcome [2] | outcome [3] | outcome [4] | outcome [5] | Potency [6] | Potency [7] | outcome [8] | Potency [9] | outcome [10] | Potency [11] | outcome [12] | Potency [13] | Potency [14] | Potency [15] | Potency [16] | Potency [17] | Potency [18] | Potency [19] | max response [20] -16.4% and -17.6%

CCCCC#N
inactive: outcome [1] | outcome [2] | outcome [3] | outcome [4] | outcome [5] | Potency [6] | Potency [7] | outcome [8] | Potency [9] | outcome [10] | Potency [11] | outcome [12] | Potency [13] | Potency [14] | Potency [15] | Potency [16] | Potency [17] | Potency [18] | Potency [19] | max response [20] 2.15%

c1ccc(C2CO2)cc1 (centres undefined)
inactive: outcome [1] | outcome [2] | outcome [3] | outcome [4] | outcome [5] | Potency [6] | Potency [7] | outcome [8] | Potency [9] | outcome [10] | Potency [11] | outcome [12] | Potency [13] | Potency [14] | Potency [15] | Potency [16] | Potency [17] | Potency [18] | Potency [19] | max response [20] -9.74%

COc1ccc(C=O)cc1
inactive: outcome [1] | outcome [2] | outcome [3] | outcome [4] | outcome [5] | Potency [6] | Potency [7] | outcome [8] | Potency [9] | outcome [10] | Potency [11] | outcome [12] | Potency [13] | Potency [14] | Potency [15] | Potency [16] | Potency [17] | Potency [18] | Potency [19] | max response [20] -1.3%

CC(C)CON=O
inactive: outcome [1] | outcome [2] | outcome [3] | outcome [4] | outcome [5] | Potency [6] | Potency [7] | outcome [8] | Potency [9] | outcome [10] | Potency [11] | outcome [12] | Potency [13] | Potency [14] | Potency [15] | Potency [16] | Potency [17] | Potency [18] | Potency [19] | max response [20] -12.6%
